# Source: PubChem BioAssay
# Compounds with a hit are over-represented: about 1.1% of the library has one in this group of screens.
# HTR5A ag – activates human HTR5A in OPRM1-OPRD1 agonist counter-screen | P47898 | HTR5A agonist assay, luminescence, cell-based | activation, % at 9.3 µM | actives 0.61% (n = 340,000) | AID 504692; in the data active = activation mostly above about 9.5%, no sharp cut-off; inactive = mostly below about 7.6%;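 also: 0% = cells with vehicle only and 100% = reference agonist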
# OPRM1-OPRD1 inv – inverse agonist of human OPRM1-OPRD1 heterodimerization | actives 0.21% (n = 340,000) | inhibition, % at 9.3 µM | cell-based MOR-DOR heterodimer luminescence, inverse agonism | AID 504357; in the data active = inhibition above about 22%, passing the limit was not always enough;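 also: 0% = cells with DMSO and 100% = wells without cells with DMSO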
# OPRM1-OPRD1 ag – OPRM1-OPRD1 heterodimerization agonism | cells, luminescence | activation, % at 9.3 µM | P35372+P41143 | actives 0.3% (n = 340,000);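 also: 0% = vehicle-treated cells and 100% = reference agonist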
# HTR5A inv ctr – counter-screen for OPRM1-OPRD1 inverse agonists: human HTR5A inverse agonism | P47898 | HTR5A cell line, luminescence | inhibition, % at 9.3 µM | actives 0.083% (n = 340,000); in the data active = inhibition mostly above about 23%, no sharp cut-off; inactive = mostly below about 18%;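 also: 0% = cells with DMSO and 100% = no-cell wells with DMSO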
# MOR-DOR ag conf – OPRM1-OPRD1 heterodimer agonism, confirmation. activation, % at 9.3 µM. actives 45% (n = 830). cells, MOR-DOR heterodimerization, luminescence complementation. shares compounds with OPRM1-OPRD1 ag;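 also: 0% = vehicle-treated cells and 100% = reference agonist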
# HTR5A ag counter – counter-screen for OPRM1-OPRD1 agonists: human HTR5A agonism. shares compounds with OPRM1-OPRD1 ag. HTR5A agonist counterscreen, cell luminescence. activation, % at 9.3 µM. actives 8% (n = 830). AID 504905; in the data active = activation above about 17%;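 also: 0% = vehicle-treated cells and 100% = reference agonist response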
# Numbers without * were called inactive; i = inactive; / = not tested or not shown. Rule as the data show it, unless noted: active = activation above about 18%; inactive = the rest.
SMILES,HTR5A ag,OPRM1-OPRD1 inv,OPRM1-OPRD1 ag,HTR5A inv ctr,MOR-DOR ag conf,HTR5A ag counter
CN(C)CCCN(C(=O)c1ccc(S(=O)(=O)N2CCCCCC2)cc1)c1nc2c(F)cc(F)cc2s1,6,-299,55*,9,111*,0
COc1cc(CNC(=O)C2CCC(=O)N(C3CCCCCC3)C2)cc(OC)c1 (configuration not stated),5,6,-1,-30,/,/
Cc1cc(C(=O)NCC(c2ccco2)N(C)C)ccc1[N+](=O)[O-] (configuration not stated),2,-214,34*,-5,26*,2
COC(=O)CNc1nc(-c2cccnc2)nc2ccccc12,1,9,-2,-27,/,/
Oc1ccc(Oc2ccc3c(C(F)(F)F)cc(C(F)(F)F)nc3n2)cc1,15,-103,20*,-32,82*,-1
O=C(OC1C2CCC1C1CN(CCc3ccccc3)CC12)c1ccccc1 (configuration not stated),3,-109,18*,-9,60*,2
COc1c(O)cc2c(c1O)[C@@H]1O[C@H](CO)[C@@H](O)[C@H](O)C1OC2=O (some centres not stated),1,4,-1,6,/,/
COc1ccc(N2CCN(C3CCCN(C(=O)CSC)C3)CC2)cc1 (configuration not stated),-1,19,-4,7,/,/
CC1(C)C(c2ccccc2)=NC(c2ccccc2)N1O (configuration not stated),-3,18,-4,-23,/,/
COc1ccc(-c2nn(-c3ccccc3C)cc2CNC(C)c2cn(C)nc2C)cc1F (configuration not stated),0,i,163*,20,23*,16
Nc1ccc2c(c1)C(=O)C(=O)c1ccccc1-2,4,-125,25*,-11,0,1
CN(CC(=O)Nc1cccc(F)c1)C(=O)CCc1nc2ccccc2c(=O)[nH]1,-4,7,-1,9,/,/
NC(=S)NC(c1ccccc1)c1ccncc1 (configuration not stated),3,10,-2,-7,/,/
CN=c1scc(-c2ccccc2F)n1/N=C/c1ccc(O)c(O)c1O,2,-87,18*,-5,1,1
COc1ccc(CCNS(=O)(=O)c2ccc3c(c2)NC(=O)CS3)cc1OC,11*,10,-2,0,/,/
O=C1Nc2ccccc2C1(O)Cc1ccncc1 (configuration not stated),-2,9,-2,-2,/,/
CN(C)C(CNC(=O)c1ccc2ccccc2c1)c1ccco1 (configuration not stated),1,-158,30*,-3,33*,4
CCN1CCN(S(=O)(=O)c2ccc(Cl)c(C(=O)N(CCc3ccccc3)Cc3ccccc3)c2)CC1,-4,-103,20*,13,360*,9
COc1ccc(-c2cc(C(=O)N(C)CC(=O)Nc3cccc(F)c3)c3ccccc3n2)cc1,0,9,-2,-4,/,/
O=Cc1cn(-c2ccccc2)nc1-c1ccc(F)cc1,2,-47,9,-6,/,/
Cc1cc([N+](=O)[O-])nn1CCCC(=O)Nc1c(C)n(C)n(-c2ccccc2)c1=O,9,7,-1,-13,/,/
COc1ccc(OC)c(NC(=O)C2CCCN(S(C)(=O)=O)C2)c1 (configuration not stated),-2,17,-4,5,/,/
Cc1nc2c(O)c3c(c(O)c2nc1C)C1C=CC3CC1,-1,-107,22*,5,-4,0
COc1ccc(C(CNC(=O)c2ccc3c(c2)OCCO3)N(C)C)cc1 (configuration not stated),-2,i,132*,6,148*,1
CCOC(=O)C1(Cc2ccccc2)CCN(Cc2cccn2-c2nccs2)CC1,-2,-192,27*,5,224*,6
SMILES,HTR5A ag,OPRM1-OPRD1 inv,OPRM1-OPRD1 ag,HTR5A inv ctr,MOR-DOR ag conf,HTR5A ag counter
CCOC(=O)C1(Cc2ccccc2)CCN(Cc2cccn2-c2cccnc2)CC1,0,-218,41*,0,55*,-2
Cc1cc(-c2nn(-c3ccccc3F)cc2CN2CCN(c3ccccn3)CC2)c(C)s1,-1,-135,28*,3,3,0
OC(CNCCC(c1ccccc1)c1ccccc1)COc1ccccc1 (configuration not stated),0,-105,22*,-48,38*,6
COC(=O)[C@]1(CC(C)C)N[C@H](c2ccc(-c3ccc(F)cc3)c(OC)c2)[C@@H]2C(=O)N(C)C(=O)[C@@H]21,-4,-14,2,4,/,/
O=C1Cc2c([nH]c3ccc([N+](=O)[O-])cc23)-c2ccccc2N1,1,-108,22*,-3,9,2
COc1ccccc1OCC(=O)Nc1ccc(Cl)cc1,-3,0,0,7,/,/
COc1ccc2[nH]c3c(c2c1)CCNC3=O,-2,18,-3,-8,/,/
O=C(NCC1OCCCN1S(=O)(=O)c1cc(F)ccc1F)C(=O)NC1CCCC1 (configuration not stated),-3,6,-1,6,/,/
O=C(NNc1cc(Cl)cc(Cl)c1)c1cccs1,-1,23,-5,4,/,/
Cc1occc1C(=O)N/N=C/c1ccc(-c2ccccc2)cc1,10,-111,20*,-25,60*,4
Cc1cccc(OCCC(=O)NCC(c2ccccc2)N(C)C)c1 (configuration not stated),3,-144,28*,17,49*,2
Cc1nnc(SCC(=O)Nc2cc(C(F)(F)F)ccc2Cl)n1C,0,0,0,0,/,/
CCCCCCCCCCOC(=O)Cn1c(COc2ccccc2C)[n+](C)c2ccccc21,13*,-134,28*,-48,35*,14
CCOC(=O)C1=C(C)N(Cc2ccccc2)C(=O)NC1c1ccccc1OS(=O)(=O)c1ccccc1[N+](=O)[O-] (configuration not stated),-2,-380,65*,6,1,-4
COCCN(C(=O)C1CC(=O)N(Cc2ccccc2)C1)c1nc(-c2ccc([N+](=O)[O-])cc2)cs1 (configuration not stated),-4,i,127*,15,154*,1
Cc1ccc2nc(N(CCCN(C)C)C(=O)c3ccc(S(=O)(=O)N4CCc5ccccc5C4)cc3)sc2c1,5,i,130*,-19,44*,4
CN(CC(=O)Nc1ccccc1Br)C(=O)c1ccccc1OCc1ccccc1Cl,-2,-7,1,6,/,/
O=C(O)c1ccc(NC2=C(Cl)C(=O)c3ccccc3C2=O)cc1,3,-56,11,-7,/,/
COc1ccc(/C=C/C(=O)Nc2ccc3nc4n(c(=O)c3c2)CCCC4)cc1,12*,-124,27*,-33,16,2
